Shown are actives, neighbours in structure and some others; about 20% of the full set was active somewhere.
HCMV inh = inhibitors of human cytomegalovirus. AID 1259415. 410,000 compounds, 4.5% hits. HFF cells, HCMV-luciferase reporter, 72 h; active compounds read low. activity change, negative = inhibition, % at 57.5 µM; in the data active means activity change below about -60%; inconclusive means no clear call, values can overlap the other calls; inactive means above about -39%
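Inhibition of viral replication was scored as loss of reporter luminescence in HFFs infected with HCMV-luciferase (MOI 1 PFU/cell) for 72 h; compounds tested at 2 doses, normalized to buffer and Salinomycin controls.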
Pf growth 96h = inhibits malaria parasite growth, 96 h. P. falciparum luciferase reporter growth, 96 h. Potency, µM (titrated, usually from 28.7 µM), usual class: inhibitors. 320,000 compounds, 6.9% hits
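P. falciparum expressing integrated firefly luciferase, in erythrocytes at 2% hematocrit, 0.05% parasitemia, incubated with compounds 96 h at 37 C, 5% CO2. Growth inhibition read as loss of luminescence; two-generation exposure targets delayed-death apicoplast inhibitors.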
Cycloheximide cs = counter-screen hit for Shiga toxin inhibitors, cycloheximide | cell reporter, cycloheximide protein synthesis inhibition counterscreen | max response, % | 300,000 compounds, 12% hits; in the data active means max response mostly above about 13%, no sharp cut-off; inactive means mostly below about 14%; further: read at 38.3 µM for the half of the compounds with a filed dose
Shiga inhibitor = inhibitors of Shiga toxin in Vero cells | Vero cells, Shiga toxin protein synthesis inhibition reporter | inhibition, % at 38.7 µM | 290,000 compounds, 9.2% hits; in the data active means inhibition mostly above about 28%, no sharp cut-off; inactive means mostly below about 43%
Pf growth 48h = inhibits P. falciparum growth in the first generation, 48 h. 310,000 compounds, 5.9% hits. AID 504832. Potency, µM (top dose mostly 28.7 µM), most hits filed as inhibitors. P. falciparum luciferase growth in erythrocytes, 48 h
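Luciferase-expressing P. falciparum in infected erythrocytes (2% hematocrit, 0.1% parasitemia final) in RPMI 1640/0.5% Albumax were exposed to compound for 48 hours at 37 C, 5% CO2; growth read as luminescence.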
Of the large screens only hits and unclear results are named; the others gave an inactive call. Unless noted, the call rests on the fitted dose curve; in most records, active means well fitted inhibition curve with a large enough effect; inconclusive means small, poorly fitted or top-dose-only effect, or another doubt; inactive means no such curve, though single readings can be large or run the other way.

CCc1ccc(OCCNC(=O)OCc2ccccc2)cc1	none
COCCSc1ccccc1C(=O)N1CCN(c2ccccc2OC)CC1	none
CCCCNC(=O)N[C@H]1CC[C@@]23CCCN2C(=O)CCC[C@H]3[C@H]1CCC	none (no result: Pf growth 96h, Cycloheximide cs, Shiga inhibitor, Pf growth 48h)
O=C(Cn1c(SCc2ccccc2F)nc2ccncc21)Nc1ccccc1C(F)(F)F	none (no result: Pf growth 96h, Cycloheximide cs, Shiga inhibitor, Pf growth 48h)
Cc1ccccc1CN1C(=O)CN=C(c2ccccc2)c2cc(Cl)ccc21	HCMV inh -71 (no result: Pf growth 96h, Cycloheximide cs, Shiga inhibitor, Pf growth 48h)
O=C(NCCN1CCOCC1)c1cc(-c2ccccc2Cl)nc2ccccc12	Pf growth 96h 9.3µM
O=C(c1ccc2c(=O)n3c(nc2c1)CCCCC3)N1CCN(c2cccc(Cl)c2)CC1	Pf growth 48h inconclusive
CCOC(=O)CNC(=O)CSc1nnc(NC(=O)c2ccc(C)cc2)s1	none
CCOc1ccc(NC(=O)Cn2cc(C(=O)c3ccc(F)cc3)c(=O)c3cc4c(cc32)OCCO4)cc1	none (no result: Pf growth 96h, Cycloheximide cs, Shiga inhibitor, Pf growth 48h)
Cc1ccc(C(=O)CSc2nnc(C)s2)cc1	Pf growth 96h inconclusive, Cycloheximide cs 53, Shiga inhibitor 66
CCN(CC)S(=O)(=O)c1ccc(N2CCOCC2)c(NC(=O)C2CC2)c1	Pf growth 96h inconclusive, Pf growth 48h inconclusive (no result: Cycloheximide cs, Shiga inhibitor)
COc1ccc(C(=O)C(OC(=O)c2ccccc2)c2ccccc2)cc1 (centres undefined)	Cycloheximide cs 49, Shiga inhibitor 104
COc1ccc(-n2ncc3c(NCCCN4CCOCC4)ncnc32)cc1	Cycloheximide cs 40.9, Shiga inhibitor 83.4
C[C@H](c1ccccc1)N1C[C@@H](COCc2ccccc2)Oc2cccc(N3CCCCC3)c2S1(=O)=O	HCMV inh -93 (no result: Pf growth 96h, Cycloheximide cs, Shiga inhibitor, Pf growth 48h)
CC1(C)Cc2c(sc3c2c(=O)n(Cc2ccccc2)c2nncn32)CO1	none (no result: HCMV inh)
COc1ccc(CN2COc3ccc4c(-c5ccccc5)cc(=O)oc4c3C2)cc1OC	none (no result: Pf growth 96h, Cycloheximide cs, Shiga inhibitor, Pf growth 48h)
CSc1ncnc2c1ncn2CCCNCc1cccc2ccccc12	none (no result: Pf growth 96h, Cycloheximide cs, Shiga inhibitor, Pf growth 48h)
CCOC(=O)[C@H]1[C@H]2COc3ccccc3[C@@H]2N2C(=O)c3cc(Cl)ccc3NC(=O)[C@@]12C	Pf growth 96h 12µM, Pf growth 48h 10µM (no result: Cycloheximide cs, Shiga inhibitor)
C[C@@H]1CCCCO[C@@H](CN(C)C(=O)c2ccccc2)[C@@H](C)CN([C@H](C)CO)C(=O)c2cc(N(C)C)ccc2O1	none (no result: Pf growth 96h, Cycloheximide cs, Shiga inhibitor, Pf growth 48h)
CC(C)C1CCN(C(=O)C2CCC(=O)N(CCc3ccc(Cl)cc3)C2)CC1 (centres undefined)	HCMV inh -63.9
CC(C)Cc1cc(C(=O)NCCCN2CCOCC2)no1	Pf growth 96h inconclusive
Cc1ccccc1NC(=S)NCc1ccc2[nH]c3c(c2c1)CCCC3	HCMV inh inconclusive, Pf growth 96h inconclusive
CC[C@H](C)[C@@H](C(=O)NCCCCCCCCCCC(=O)N1CCNCC1)n1cc(CCCCN=C(N)N)nn1	Pf growth 96h 2.3µM, Pf growth 48h 2.9µM (no result: Cycloheximide cs, Shiga inhibitor)
COc1ccc(/C=N/NC(=O)c2ccc3nc[nH]c3c2)c(OC)c1OC	none
COc1ccccc1CNC(=O)C1CCCN(S(=O)(=O)c2ccc3c(c2)CCCN3C(C)=O)C1 (centres undefined)	none (no result: Pf growth 96h, Cycloheximide cs, Shiga inhibitor, Pf growth 48h)
O=C(c1ccc(NC(=S)Nc2ccc(F)cc2F)cc1)N1CCOCC1	none
CCCn1nnc(NC(=O)c2ccc(F)cc2)n1	Cycloheximide cs 48, Shiga inhibitor 57
O=C(O)/C=C/c1cccc(NC(=O)c2ccc(Cl)cc2)c1	Pf growth 48h 0.329µM
CN(C)S(=O)(=O)c1cccc(-c2nn(-c3ccccc3)cc2/C=C2\SC(=S)NC2=O)c1	HCMV inh -82, Pf growth 96h 2.6µM, Pf growth 48h 4.7µM
CCC(NC(=S)NC1CCCCC1)c1ccc(C(C)C)cc1 (centres undefined)	Pf growth 96h 3.3µM, Pf growth 48h 8.3µM
COc1ccc(C2C3C=CCCC3(C)C(=O)N2Cc2ccccc2)cc1Cl (centres undefined)	none (no result: HCMV inh, Pf growth 96h, Pf growth 48h)
CCOc1ccc2[nH]cc(C(=O)NCc3ccccc3)c(=O)c2c1	Pf growth 96h inconclusive
Cc1ccccc1CN1C(=O)Nc2ccccc2C(=O)N1C(C)(C)C	none (no result: Pf growth 96h)
CCN1CCCc2cc(CN(CCN3CCOCC3)C(=S)Nc3ccc(OC)c(Cl)c3)ccc21	Pf growth 96h 19µM, Pf growth 48h inconclusive
Cc1ccc(-c2csc(NC(=O)CN3CCOCC3)n2)cc1C	Cycloheximide cs 21.4 (no result: HCMV inh)
O=C(O)/C=C/c1cn(-c2ccccc2)nc1-c1ccc(-c2ccc([N+](=O)[O-])cc2)o1	HCMV inh inconclusive
COc1ccc(OC(=O)c2ccc(OC)c(S(=O)(=O)N3CCOCC3)c2)cc1	none
Cc1ccc(/C=N\NC(=O)CNC(=O)C23CC4CC(CC(C4)C2)C3)o1	none
O=C(CN1CCN(c2ccccc2)CC1)Nc1ccc2c(c1)OCCO2	none
COc1ccc2nc(NC(=O)C3CCCN(S(=O)(=O)c4cccc5nonc45)C3)sc2c1 (centres undefined)	Pf growth 48h 13.1µM
CC(C)[C@@H](C(=O)N1CCN(Cc2ccc3c(c2)OCO3)CC1)n1nnc2ccccc2c1=O	Pf growth 96h 13µM, Pf growth 48h inconclusive
Cn1c(Nc2ccccc2)nc2cnc(-c3ccc(S(C)(=O)=O)cc3)cc21	none (no result: Pf growth 96h, Cycloheximide cs, Shiga inhibitor, Pf growth 48h)
O=c1oc2c3c(ccc2c2ccccc12)OCN(Cc1ccccc1Cl)C3	none (no result: Pf growth 96h, Cycloheximide cs, Shiga inhibitor, Pf growth 48h)
Cn1cc([N+](=O)[O-])c(C(=O)Nc2ccc3c(C(F)(F)F)cc(=O)oc3c2)n1	HCMV inh -99, Cycloheximide cs 15
C/C(=N\NC(=O)c1cc(C)oc1C)c1ccc(N2CCOCC2)cc1	Cycloheximide cs 36.6, Shiga inhibitor 53.9
COC(=O)N/N=C/c1cccc([N+](=O)[O-])c1	none
O=c1cc(CN2CCCc3ccccc32)nc2sccn12	Cycloheximide cs 23.9
CCn1c(SCc2ccccc2)nnc1-c1cccs1	Pf growth 96h inconclusive, Pf growth 48h 9.3µM
C#CCN(C[C@@H]1[C@@H](OC(=O)NCC2CCCCC2)[C@@H](OC(=O)NCC2CCCCC2)Cn2c(=O)ccc(=O)n21)S(=O)(=O)c1ccc(C)cc1	HCMV inh -102 (no result: Pf growth 96h, Cycloheximide cs, Shiga inhibitor, Pf growth 48h)
COc1ccc(C(=O)n2nc(C)c(Br)c2C)cc1	Pf growth 96h 0.47µM, Pf growth 48h inconclusive
O=C(c1ccc(SCc2cccc(Br)c2)c([N+](=O)[O-])c1)N1CCN(c2ccccn2)CC1	Pf growth 96h inconclusive
COc1cc(C(=O)N2CCC(O)(c3ccccc3)CC2)cc(OC)c1OC	Pf growth 96h inconclusive (no result: Pf growth 48h)
N#Cc1ccccc1	none (no result: Cycloheximide cs, Shiga inhibitor)
Cc1cc(C)c(S(=O)(=O)N2CCN(C(=O)c3cc(=O)[nH]c4ccccc34)CC2)c(C)c1	Pf growth 96h inconclusive, Pf growth 48h 12µM (no result: Cycloheximide cs, Shiga inhibitor)
COc1ccc(CNCCc2ccc(Cl)cc2Cl)cc1	Pf growth 96h 5.9µM
CCCCN(CCCC)C(=O)c1sc2nc(N3CCOCC3)c3c(c2c1N)CCCC3	Pf growth 96h inconclusive, Pf growth 48h inconclusive
COc1ccc(OCCNC(=O)c2ccccc2OCC(=O)N2CCCCC2)cc1	Pf growth 48h inconclusive
Cc1cccc(NC(=S)N2CCN(c3ccccc3F)CC2)c1C	none
CCOC(=O)[C@H]1[C@H]2COc3ccc(Cl)cc3[C@@H]2N2C(=O)c3ccccc3NC(=O)[C@@]12C	HCMV inh -70, Pf growth 96h inconclusive, Pf growth 48h inconclusive (no result: Cycloheximide cs, Shiga inhibitor)
Fc1cccc(CN(C2=NCCN2)c2c(Cl)cccc2Cl)c1	HCMV inh -63, Pf growth 48h 12µM (no result: Cycloheximide cs, Shiga inhibitor)
CCOC(=O)N1CCN(C(=O)c2ccccc2NC(=O)COc2ccccc2)CC1	HCMV inh -60, Cycloheximide cs 31, Shiga inhibitor 109
CC1CC(=O)c2cnc(Nc3cccc(C(F)(F)F)c3)nc2C1 (centres undefined)	none

High-throughput results as filed in PubChem.
